51 compounds from PubChem BioAssay AID585 (National Center for Advancing Translational Sciences (NCATS), 2007) can be followed below.

In all, about 71,000 compounds went through this assay and about 1,300 (1.8%) were called active. A call without a number means that no potency is given here. Calls follow the shape of the full dose curve. Only a selection was taken, and actives are over-represented in it overall.
Potency is read from the fitted curve at half-maximal effect.

Beta-lactamase (Escherichia coli (strain K12)), sequence (P00811 whole entry, looked up): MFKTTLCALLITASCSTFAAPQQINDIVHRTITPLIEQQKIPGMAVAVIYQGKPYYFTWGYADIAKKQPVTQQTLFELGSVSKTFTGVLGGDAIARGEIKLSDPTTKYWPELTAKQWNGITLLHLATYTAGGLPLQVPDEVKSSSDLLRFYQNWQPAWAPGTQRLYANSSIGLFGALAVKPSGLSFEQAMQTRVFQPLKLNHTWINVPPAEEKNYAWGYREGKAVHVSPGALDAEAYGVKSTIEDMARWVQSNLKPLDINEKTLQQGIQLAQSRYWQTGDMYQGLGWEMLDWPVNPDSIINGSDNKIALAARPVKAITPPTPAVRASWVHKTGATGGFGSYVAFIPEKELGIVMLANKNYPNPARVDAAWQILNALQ

In the assay the target is Beta-lactamase (Escherichia coli (strain K12)) (UniProt P00811). Kind of assay: Promiscuous and Specific Inhibitors of AmpC Beta-Lactamase (assay without detergent). As to conditions: AmpC nitrocefin hydrolysis, absorbance 480 nm, no detergent; series mostly up to 28.7 µM. The protocol:
NIH Molecular Libraries Screening Centers Network [MLSCN]
NIH Chemical Genomics Center [NCGC]
PI Name: Shoichet, Brian K.
This aggregation profiling approach exploits the sensitivity of aggregate formation to detergent. Inhibition of b-lactamase is measured in the presence and absence of 0.01% Triton X-100. See Pubchem assay "Promiscuous and Specific Inhibitors of AmpC Beta-Lactamase (assay with detergent)" for related screen. Compounds that inhibit only in the absence of detergent are considered likely promiscuous aggregators.
A screen of 1,030 compounds was performed in Brian Shoichet's lab in 96-well format. AmpC activity was measured by following the absorbance at 480 nm. Nitrocefin is a chromogenic substrate: while nitrocefin is yellow (lmax 390 nm), the product of its hydrolysis is red (lmax 486 nm, 17,000 M-1). AmpC beta lactamase was provided by Brian Shoichet and Brian Feng, UCSF.
NCGC Assay Protocol Summary:
20 mM phosphate buffer, pH 7.0
Triton X-100: No Detergent screen: 0.0001%, Detergent screen: 0.01%.
Buffer in columns 3 and 4 as negative control (no enzyme).
5.3 nM AmpC in columns 1, 2, 5-48. Titration of UCSF compound 9 control (from 10 mM, then 1:2) pin-transferred to column 2. Column 1 is neutral (100% activity).
Six uL of reagents were dispensed to 1536-well Greiner black clear bottom plates. Compounds and controls (23 nL) were transferred via Kalypsys PinTool. The plates were incubated for 15 min at room temperature, and then 2 uL of 800 uM solution of nitrocefin was added to start the reaction. The plates were immediately transferred to and read every 20 seconds for 4 min on ViewLux (Perkin-Elmer) High-throughput CCD imager using 480 nm absorbance protocol. During dispense, reagent bottles were kept submerged into 4 deg C water bath.
Keywords: NIH Roadmap, MLSCN, MLI, MLSMR, qHTS, NCGC, AmpC Beta-Lactamase, Aggregation.
On to `Cc1ccc(-c2nc(CS(=O)CC(=O)NC3CCCC3)c(C)o2)cc1` (stereo unspecified), for which the Potency was 3.98 µM [single pt active] (active). The same measure for `CCCNS(=O)(=O)c1ccc(CCC(=O)NCc2cccnc2)cc1`: “inactive”; for `O=C(NCc1ccccn1)c1cc2ccccc2oc1=O`: “inactive”. The same measure for `COC(=O)c1c(NC(=O)CSc2nc3c(c(=O)n(C)c(=O)n3C)n2C(C)C)sc(C)c1C`: “inactive”; for `Cn1c(=O)[nH]c(=O)c2c1nc(CN(Cc1ccccc1)Cc1ccccc1)n2CCN1CCOCC1`: “inactive”; for `COc1ccc(-c2nc(CS(=O)CC(=O)NCc3ccccn3)c(C)o2)cc1` (stereo unspecified): 1.26 µM [single pt active] (active). For `CNC(=O)Nc1cc(C(C)(C)C)no1`, the Potency entry is “inactive”. On to `O=C(Nc1nc2ccc(S(=O)(=O)N3CCCC3)cc2s1)C1CCCO1` (stereo unspecified), for which the Potency entry was “inactive”. The entry for `Cn1c(C(=O)NCCc2ccsc2)cc2c(=O)n(C)c3ccccc3c21` is “inactive”; for `CC(C)NC(=O)N1CC[C@@]2(CCCN(C(=O)c3cccn3C)C2)C1` it is “inactive”.

As to `Cc1ccc(C(=O)NCC(=O)O)cc1S(=O)(=O)N1CCCCC1`, the Potency result was “inactive”. The same measure for `CN(C)c1nc(N)nc(CSc2nnnn2-c2cccc3ccccc23)n1`: “inactive”; for `CCOC(=O)c1sc(=S)n(-c2cccc(OC)c2)c1N`: “inactive”. The figure for `O=C(Oc1cccnc1)c1cc2ccccc2oc1=O` is 12.6 µM (active); for `O=C(C1CCN(S(=O)(=O)c2cnc[nH]2)CC1)N1CCN(Cc2ccc3c(c2)OCO3)CC1` it is “inactive”; for `CC(=O)Nc1ccn(Cc2c(F)cccc2Cl)n1` it is “inactive”. The entry for `O=C(c1ccco1)N1CCN(C(=O)C2c3ccccc3Oc3ccccc32)CC1` is “inactive”; for `O=C(Cc1ccccc1)n1nc(-c2ccccc2)nc1NCc1ccco1` it is 3.98 µM [single pt active] (active).

As to `CCOC(=O)N1CCC(NC(=O)Cc2cn(C)c3ccccc23)CC1`, the Potency entry is “inactive”. The entry for `COC(=O)c1ccc(C(NC(=O)OCc2ccccc2)/C(C)=C/[C@@H](C)C(=O)NCc2cc(C)on2)cc1` (stereo partly specified) is “inactive”; for `C=CCNc1nnc(SCC(=O)N2CCCCC2)c2ccccc12` it is “inactive”; for `COc1cc2ccccc2cc1C(=O)Nc1ccc(S(=O)(=O)Nc2cc(C)on2)cc1` it is “inactive”. The same measure for `C[N+]1(C)C2CC(OC(=O)C(CO)c3ccccc3)CC1[C@@H]1O[C@H]21` (stereo partly specified): “inactive”; for `O=C(NC1CCCCC1)C1CCCN(S(=O)(=O)c2cccs2)C1` (stereo unspecified): “inactive”.

On to `O=C(CN1C(=O)COc2ccccc21)Nc1ccc(F)cc1`, for which the Potency is 3.98 µM [single pt active] (active). The entry for `COc1ccc(-c2nc(CS(=O)CC(=O)N3CCc4ccccc4C3)c(C)o2)cc1` (stereo unspecified) is “inactive”.

Take `Cc1ccc(OCc2nc(C#N)c(N3CCCC3)o2)cc1`: the Potency result is “inactive”.

As to `CCOc1ccc(N(CC(=O)OC)S(=O)(=O)c2c(C)noc2C)cc1`, the Potency entry is “inactive”. The figure for `Cc1noc(C)c1S(=O)(=O)N1CCCC(C(=O)Nc2nccs2)C1` (stereo unspecified) is 3.98 µM [single pt active] (active); for `Cc1ccc(-c2nc(CS(=O)CC(=O)N3CCN(c4ncccn4)CC3)c(C)o2)cc1` (stereo unspecified) it is “inactive”. Consider `NC(=O)c1ccc(OC[C@H](O)CN2CC=C(c3ccc(F)cc3)CC2)cc1`, for which the Potency result is “inactive”. The entry for `CCN1CCCC1CNC(=O)Cn1cnc2ccc(S(=O)(=O)N3CCC(C)CC3)cc2c1=O` (stereo unspecified) is “inactive”. The same measure for `CCn1c(=N)c(S(=O)(=O)c2ccc(F)cc2)cc2c(=O)n3ccccc3nc21`: “inactive”. The same measure for `Cn1c(C(=O)NCCCN2CCN(c3cccc(Cl)c3)CC2)cc2c(=O)n(C)c3ccccc3c21`: 3.98 µM [single pt active] (active). For `CCOC(=O)c1ccc(-n2c(C)nc3c(cnn3-c3ccccc3C)c2=O)cc1`, the Potency result was “inactive”.

As to `CC1(C)S[C@@H]2[C@@H](NC(=O)[C@@H](N)c3ccccc3)C(=O)N2[C@H]1C(=O)O`, the Potency is 0.0501 µM (active). The same measure for `COc1ccc2oc(=O)c(C(=O)N3CCN(c4ccccc4F)CC3)cc2c1`: “inactive”; for `O=c1cc(-c2ccc(O)c(O)c2)oc2cccc(O)c12`: “inactive”. The same measure for `c1ccc(Nc2nc(-c3ccncc3)cs2)nc1`: “inactive”; for `CCOC(=O)c1cnc2sccn2c1=O`: “inactive”. For the compound `O=C(c1ccco1)N1CCN(C(=O)C2CC(c3ccc(Cl)c(Cl)c3)=NO2)CC1` (stereo unspecified), the Potency result was “inactive”. The entry for `CCn1nnc(NC(=O)c2c(OC)cccc2OC)n1` is “inactive”; for `Cc1ccc(NC(=O)C2CC(c3ccc(F)cc3)=NO2)cc1` (stereo unspecified) it is “inactive”; for `O=c1nc2s/c(=C\c3ccco3)c(=O)n2nc1Cc1ccccc1` it is “inactive”. The same measure for `COc1ccc2oc(C)c(NC(C)=O)c2c1`: “inactive”; for `CCn1cc(C(=O)NCC2CCCO2)c(=O)c2cc(S(=O)(=O)N3CCCCC3)ccc21` (stereo unspecified): “inactive”. The same measure for `CCOC(=O)c1sc(=S)n2c1[nH]c(=O)c1ccc(C(=O)OC)cc12`: 12.6 µM (active); for `O=C(C1=C(O)C(=O)N(c2ncccn2)C1c1cccs1)c1ccco1` (stereo unspecified): “inactive”; for `O=C(c1csnn1)N1CCC[C@@]2(CCN(c3cccc(-c4ccccc4)c3)C2)C1`: “inactive”.

With `N#CC1=C(N)Oc2n[nH]c(CSc3ccccc3)c2C12C(=O)Nc1ccccc12` (stereo unspecified), the Potency result was “inactive”. The same measure for `CC(C)(O)C#Cc1ccc(C(=O)N2CCC(C(N)=O)(N3CCCCC3)CC2)cc1`: “inactive”.
